# Compounds without any hit were thinned out: in the full panel of roughly 83,000, 20% have a hit.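 Compound tested at a single concentration for 48 hours in 96-well plates; a percent growth value below 10 was scored as active.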 Values without a mark were called inactive. Active and inactive are the calls of the source.
# System: RXF 393 renal
# Assay: NCI-60 one-dose screen, 48 h (100 = growth as untreated, 0 = no growth, -100 = all killed)
# Conditions: 10 µM unless noted
row,SMILES,growth
1,COc1cc(/C(C)=C(\c2ccc(Cl)cc2)c2ccc(OCCN(C)C)cc2)ccc1F,60.5%
2,O=C(/C=C/c1ccc(Cl)cc1)c1ccc(NC(=O)N2CCN(c3cc4c(cc3F)c(=O)c(C(=O)O)cn4C3CC3)CC2)cc1,97.9%
3,O=C(c1nc2ccccc2[nH]1)C1C(c2ccc(Cl)cc2)C2CC3CCCC[C@H]3N2[C@@]12C(=O)Nc1cc(Cl)ccc12 (some centres not stated),35.7%
4,O=C(NCCNc1nccc(-c2c(-c3cccc(F)c3)nc3sccn23)n1)c1ccc(Cl)cc1,72.9%
5,O=C(CCN1CCCC1)Nc1ccc2c(NCCCc3ccccc3)c3ccccc3nc2c1,5.65% (active)
6,N#CC1=C(/N=C/c2ccccc2)Oc2c(ccc3ccccc23)C1c1ccc([N+](=O)[O-])cc1 (configuration not stated),98.2%
7,Brc1ccc(Nc2csc(-c3ccccn3)n2)cc1,106%
8,COc1cc(/C(C)=C(\c2ccc(Cl)cc2)c2ccc(OCCN3CCCC3)cc2)ccc1F,69.3%
9,CC(=O)N1c2ccccc2NC2=C(C(=O)NC2(C)C)C1c1ccco1 (configuration not stated),58%
10,CCOC(=O)CSc1nc2ccccc2c(=O)n1Cc1ccc(S(N)(=O)=O)cc1,98.4%
11,CCCCOc1ccc(/C(C)=N/Nc2cc(C)nc3ccc(Br)cc23)cc1,94.3%
12,COc1cc2c(c(O)c1Cl)C(=O)c1c(O)cc(C[C@H](C)O)cc1[C@H]2[C@H]1c2cc(C[C@H](C)O)cc(O)c2C(=O)c2c1cc(OC)c(Cl)c2O,10.4%
13,O=C(c1ccccc1)N1N=C(c2ccc(-n3ccc(C(F)(F)F)n3)c(F)c2)CC1c1ccc[nH]1 (configuration not stated),112%
14,O=C(Nc1ccc(-c2ccc3c(c2)NC(=O)/C3=C\c2ccc[nH]2)cc1)NC1CC1,99.1%
15,O=c1ccc(-c2nc(N3CCOCC3)c3ccccc3n2)c[nH]1,103%
16,COc1cc(/C=C\C(=O)O)ccc1OCc1ccccc1,103%
17,COc1ccc(C(C)=O)c(OC)c1,117%
18,NC1=NN=C(N)C1=Cc1cc2ccccc2n2nnnc12,110%
19,C=C1C(=O)O[C@H]2[C@H]1CC/C(CNC(=O)/C=C/c1cccc(OC)c1)=C\CC[C@@]1(C)O[C@@H]21,-80.5% (active)
20,CNC(=O)c1cc(Cn2nc(C)c(NC(=O)Nc3ccc(Cl)c(C(F)(F)F)c3)c2C)ccn1,102%
21,Cc1ccc(/C=N/NC(=O)CSc2nc3ccccc3c(=O)n2Cc2ccc(S(N)(=O)=O)cc2)cc1,86.8%
22,O=C(Cc1ccc(/C=C/C(=O)c2ncc[nH]2)cc1)Nc1ccc(Cl)cc1,49.7%
23,CCCOC(=O)N[C@H]1CCc2c(Cl)c(OC)c(OC)c(OC)c2-c2ccc(SC)c(=O)cc21,24.3%
24,O=S(=O)(NCCCNc1nccc(-c2c(-c3cccc(O)c3)nc3occn23)n1)c1ccc(Cl)cc1,77.9%
25,COc1cc2c(=O)n(CCN(C)C)c3c4cc5c(cc4ccc3c2cc1OC)OCO5,-84.6% (active)
26,C=CC(=O)N[C@@H](/C=C/C(=O)OCC)Cc1ccc(-c2cc(Cl)cc(Cl)c2)cc1,-10.1% (active)
27,NC(=NCCCOc1ccc(F)cc1)Nc1ccc(I)cc1,94%
28,Cc1cc2nc3c4cccc(O)c4n(CCN(C)C)c3nc2cc1C,35.1%
29,Oc1ccc(C(c2ccc(O)cc2)c2ccc(Br)cn2)cc1,-22% (active)

# System: SF-268 CNS
# Assay: as above
# Conditions: 10 µM unless noted
row,SMILES,growth
1,COc1cc(C=O)ccc1OC1OC(COC(C)=O)C(OC(C)=O)C(OC(C)=O)C1OC(C)=O (configuration not stated),99.2%
2,CC1=CCC(OC(=O)C(C)(O)CCC(O)(C(=O)OC2(C)C=CC(O)(C(C)C)CC2)C(C)C)(C(C)C)CC1 (configuration not stated),101%
3,CC(=O)Nc1cccc(-c2ccc3c(c2)NC(=O)/C3=C\c2ccc[nH]2)c1,67.5%
4,CC(C)(C)c1ccc(NS(=O)(=O)c2ccc3nc(NC(=O)c4cnccn4)[nH]c3c2)cc1,37.7%
5,CC(C)(C)c1cc(/C=N/NC(=O)c2ccccc2NC(=O)c2cccs2)c(O)c(C(C)(C)C)c1,24.6%
6,C#CCNC(=O)[C@H](Cc1ccccc1)NC(=O)[C@]12CC[C@@H](C(=C)C)[C@@H]1[C@H]1CC[C@@H]3[C@@]4(C)CCC(=O)C(C)(C)[C@@H]4CC[C@@]3(C)[C@]1(C)CC2,74.3%
7,CCCCCCNC(=O)Oc1ccc(/C(=C(\C)c2ccccc2)c2ccc(OCCCN(C)C)cc2)cc1,79.4%
8,CC(=O)Nc1ccc(-c2ccc3c(c2)NC(=O)/C3=C\c2ccc[nH]2)cc1,92.1%
9,CCCCOc1ccc(/C=N/Nc2cc(C)nc3ccc(Br)cc23)cc1,88.3%
10,COc1cc(/C(C)=C(\c2ccc(Cl)cc2)c2ccc(OCCN(C)C)cc2)ccc1F,70.8%
11,O=C(/C=C/c1ccc(Cl)cc1)c1ccc(NC(=O)N2CCN(c3cc4c(cc3F)c(=O)c(C(=O)O)cn4C3CC3)CC2)cc1,89.3%
12,O=C(c1nc2ccccc2[nH]1)C1C(c2ccc(Cl)cc2)C2CC3CCCC[C@H]3N2[C@@]12C(=O)Nc1cc(Cl)ccc12 (some centres not stated),42.2%
13,O=C(NCCNc1nccc(-c2c(-c3cccc(F)c3)nc3sccn23)n1)c1ccc(Cl)cc1,67.9%
14,O=C(CCN1CCCC1)Nc1ccc2c(NCCCc3ccccc3)c3ccccc3nc2c1,21%
15,N#CC1=C(/N=C/c2ccccc2)Oc2c(ccc3ccccc23)C1c1ccc([N+](=O)[O-])cc1 (configuration not stated),89.2%
16,Brc1ccc(Nc2csc(-c3ccccn3)n2)cc1,90.9%
17,COc1cc(/C(C)=C(\c2ccc(Cl)cc2)c2ccc(OCCN3CCCC3)cc2)ccc1F,76.6%
18,CC(=O)N1c2ccccc2NC2=C(C(=O)NC2(C)C)C1c1ccco1 (configuration not stated),77.2%
19,CCOC(=O)CSc1nc2ccccc2c(=O)n1Cc1ccc(S(N)(=O)=O)cc1,99.2%

row,SMILES,growth
1,CCCCOc1ccc(/C(C)=N/Nc2cc(C)nc3ccc(Br)cc23)cc1,96.3%
2,COc1cc2c(c(O)c1Cl)C(=O)c1c(O)cc(C[C@H](C)O)cc1[C@H]2[C@H]1c2cc(C[C@H](C)O)cc(O)c2C(=O)c2c1cc(OC)c(Cl)c2O,21.4%
3,O=C(c1ccccc1)N1N=C(c2ccc(-n3ccc(C(F)(F)F)n3)c(F)c2)CC1c1ccc[nH]1 (configuration not stated),104%
4,O=C(Nc1ccc(-c2ccc3c(c2)NC(=O)/C3=C\c2ccc[nH]2)cc1)NC1CC1,103%
5,O=c1ccc(-c2nc(N3CCOCC3)c3ccccc3n2)c[nH]1,88.1%
6,COc1cc(/C=C\C(=O)O)ccc1OCc1ccccc1,94.8%
7,COc1ccc(C(C)=O)c(OC)c1,111%
8,NC1=NN=C(N)C1=Cc1cc2ccccc2n2nnnc12,98.6%
9,C=C1C(=O)O[C@H]2[C@H]1CC/C(CNC(=O)/C=C/c1cccc(OC)c1)=C\CC[C@@]1(C)O[C@@H]21,48.4%
10,CNC(=O)c1cc(Cn2nc(C)c(NC(=O)Nc3ccc(Cl)c(C(F)(F)F)c3)c2C)ccn1,98%
11,Cc1ccc(/C=N/NC(=O)CSc2nc3ccccc3c(=O)n2Cc2ccc(S(N)(=O)=O)cc2)cc1,78.2%
12,O=C(Cc1ccc(/C=C/C(=O)c2ncc[nH]2)cc1)Nc1ccc(Cl)cc1,12%
13,CCCOC(=O)N[C@H]1CCc2c(Cl)c(OC)c(OC)c(OC)c2-c2ccc(SC)c(=O)cc21,24.7%
14,O=S(=O)(NCCCNc1nccc(-c2c(-c3cccc(O)c3)nc3occn23)n1)c1ccc(Cl)cc1,87.4%
15,COc1cc2c(=O)n(CCN(C)C)c3c4cc5c(cc4ccc3c2cc1OC)OCO5,0.0226% (active)
16,C=CC(=O)N[C@@H](/C=C/C(=O)OCC)Cc1ccc(-c2cc(Cl)cc(Cl)c2)cc1,32.1%
17,NC(=NCCCOc1ccc(F)cc1)Nc1ccc(I)cc1,67.7%
18,Cc1cc2nc3c4cccc(O)c4n(CCN(C)C)c3nc2cc1C,51.1%
19,Oc1ccc(C(c2ccc(O)cc2)c2ccc(Br)cn2)cc1,104%

# Source: PubChem BioAssay (NCI)
